These results are taken from PubChem BioAssay (NCI).

Common to all, as to assay: NCI-60 one-dose screen, 48 h (100 = growth as untreated, 0 = no growth, -100 = all killed)
One assay deals with SK-MEL-2 melanoma. The conditions noted are these: 10 µM unless noted.
Another assay has as its system SN12C renal. The conditions noted are these: 10 µM unless noted.
The next assay concerns UO-31 renal. Conditions: 10 µM unless noted.
The next assay concerns TK-10 renal. The conditions noted are these: 10 µM unless noted.
The subject of another assay is ACHN renal. Conditions: 10 µM unless noted.
The next assay concerns CAKI-1 renal. Conditions: 10 µM unless noted.
The subject of the next assay is A498 renal. The conditions noted are these: 10 µM.
The test system of a further assay is HL-60(TB) leukemia. Conditions: 10 µM unless noted.
For another assay, the system named is CCRF-CEM leukemia. Conditions: 10 µM unless noted.
The subject of the next assay is MOLT-4 leukemia. The conditions noted are these: 10 µM unless noted.
The subject of a further assay is SR leukemia. Conditions: 10 µM unless noted.
The next assay relates to RPMI-8226 leukemia. Conditions: 10 µM unless noted.
For a further assay, the system named is OVCAR-8 ovarian. Conditions: 10 µM unless noted.
Another assay deals with OVCAR-5 ovarian. The conditions noted are these: 10 µM unless noted.
The subject of the next assay is OVCAR-4 ovarian. The conditions noted are these: 10 µM unless noted.
Another assay relates to SK-OV-3 ovarian. Conditions: 10 µM unless noted.
The next assay has as its system IGROV1 ovarian. The conditions noted are these: 10 µM unless noted.
The subject of another assay is OVCAR-3 ovarian. The conditions noted are these: 10 µM unless noted.
The next assay has as its system HS 578T breast. Conditions: 10 µM unless noted.

Compounds without any hit were thinned out: in the full panel of roughly 83,000, 20% have a hit.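 Interpretation: 100, growth as untreated; towards 0, rising growth inhibition; 0, no net growth; 0 to -100, cell death. Compounds scoring below 10 were considered active.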 A number with no mark means an inactive call. Calls of active or inactive are those of the source.

As for `N/C(=N/N=C/c1ccncc1)N[N+](=O)[O-]`, the growth in the assay on SK-MEL-2 melanoma is 104%; with SN12C renal, 95.8%; in the assay on UO-31 renal it was 93.8%; with TK-10 renal, 94.1%; in the assay with ACHN renal, 101%; in the assay on CAKI-1 renal it was 99.2%. Further, the growth in the assay on A498 renal was 86.3%; in the assay on HL-60(TB) leukemia, 109%; with CCRF-CEM leukemia, 101%; with MOLT-4 leukemia, 84.2%; with SR leukemia it was 90.9%; in the assay with RPMI-8226 leukemia it was 106%. Besides, the growth in the assay with OVCAR-8 ovarian was 103%; with OVCAR-5 ovarian, 94.2%; in the assay with OVCAR-4 ovarian, 103%; with SK-OV-3 ovarian, 111%; in the assay with IGROV1 ovarian, 108%; in the assay on OVCAR-3 ovarian, 113%. The growth with HS 578T breast was 106%.
For the compound `CCCCCCCCCCCCCC[P+](CCCCCC)(CCCCCC)CCCCCC`, the growth in the assay with SK-MEL-2 melanoma is -3.57% (active); with SN12C renal it was -79.1% (active); in the assay with UO-31 renal, -36.6% (active); in the assay on TK-10 renal, -43.3% (active); with ACHN renal, -26% (active); in the assay with CAKI-1 renal, 4.01% (active). The growth is -48.3% (active) in the assay with A498 renal; 43.1% in the assay with HL-60(TB) leukemia; 26.5% with CCRF-CEM leukemia; 51.6% with MOLT-4 leukemia; 62.4% in the assay with SR leukemia; 59.4% with RPMI-8226 leukemia. The growth with OVCAR-8 ovarian is -79.9% (active); with OVCAR-5 ovarian it was -7.29% (active); in the assay with OVCAR-4 ovarian, -91.8% (active); in the assay on SK-OV-3 ovarian, -3.34% (active); in the assay with OVCAR-3 ovarian, -100% (active); in the assay with HS 578T breast, -35.8% (active).
As for `CC(=O)O[C@H]1CC[C@@]2(C)C(=CC[C@H]3[C@@H]4C[C@@H](N5CC5)[C@H](C(C)=O)[C@@]4(C)CC[C@@H]32)C1`, the growth in the assay on SK-MEL-2 melanoma is 103%; with SN12C renal, 88.9%; in the assay with UO-31 renal, 104%; in the assay on TK-10 renal, 105%; with ACHN renal, 83.1%; in the assay on CAKI-1 renal, 89.3%. Moreover, the growth with A498 renal was 98.7%; with HL-60(TB) leukemia it was 92.4%; in the assay on CCRF-CEM leukemia it was 78%; in the assay on MOLT-4 leukemia, 63.4%; in the assay with SR leukemia, 58.6%; in the assay on RPMI-8226 leukemia, 79.3%. The growth with OVCAR-8 ovarian was 88.5%; with OVCAR-5 ovarian it was 99.5%; in the assay on OVCAR-4 ovarian it was 80.3%; in the assay on SK-OV-3 ovarian it was 99.9%; with IGROV1 ovarian, 86.2%; in the assay on OVCAR-3 ovarian, 109%.
For the compound `CC(=O)/C=C/c1ccc2c(c1)OCO2`, the growth is 107% in the assay on SK-MEL-2 melanoma; 98.1% in the assay with SN12C renal; 100% with UO-31 renal; 99.7% with TK-10 renal; 97.5% in the assay with ACHN renal; 91.5% in the assay with CAKI-1 renal. The growth in the assay on A498 renal is 118%; in the assay with HL-60(TB) leukemia it was 104%; with CCRF-CEM leukemia it was 94.1%; in the assay with MOLT-4 leukemia it was 103%; in the assay with SR leukemia, 98.3%; in the assay on RPMI-8226 leukemia it was 91.5%. Also, the growth with OVCAR-5 ovarian is 106%; in the assay with OVCAR-4 ovarian it was 104%; in the assay with SK-OV-3 ovarian, 106%; in the assay with IGROV1 ovarian it was 118%; with OVCAR-3 ovarian it was 109%; in the assay with HS 578T breast it was 106%.
Take `CCC1(C(C)C)C(=O)NC(=S)NC1=O`: the growth is 117% with SK-MEL-2 melanoma; 103% in the assay with SN12C renal; 97.4% with UO-31 renal; 107% with TK-10 renal; 98.5% with ACHN renal; 99.8% with CAKI-1 renal. For the same compound, the growth is 92.8% in the assay with A498 renal; 102% in the assay with HL-60(TB) leukemia; 97.3% in the assay on CCRF-CEM leukemia; 105% with MOLT-4 leukemia; 104% in the assay with SR leukemia; 98.8% in the assay on RPMI-8226 leukemia. In addition, the growth with OVCAR-8 ovarian was 101%; in the assay on OVCAR-5 ovarian, 102%; in the assay with OVCAR-4 ovarian, 107%; with SK-OV-3 ovarian it was 118%; in the assay on IGROV1 ovarian, 113%; in the assay with OVCAR-3 ovarian, 101%. Also, the growth in the assay with HS 578T breast is 96.3%.
On to `COc1cc(C=Nc2cccc(C(=O)O)c2)ccc1N(CCCl)CCCl`, for which the growth was 108% with SK-MEL-2 melanoma; 98.5% in the assay with SN12C renal; 84.6% with UO-31 renal; 125% with TK-10 renal; 81.8% in the assay on ACHN renal; 95% with CAKI-1 renal. Further, the growth was 102% in the assay on A498 renal; 110% in the assay on HL-60(TB) leukemia; 102% in the assay with CCRF-CEM leukemia; 97.9% with MOLT-4 leukemia; 91.9% in the assay with SR leukemia; 100% in the assay with RPMI-8226 leukemia. Further, the growth is 110% in the assay on OVCAR-5 ovarian; 114% in the assay on OVCAR-4 ovarian; 110% with SK-OV-3 ovarian; 105% with OVCAR-3 ovarian; 92.8% in the assay with HS 578T breast.
In the case of `CC(C)=CCC[C@H](C(=O)O)[C@@H]1CC[C@]2(C)C3=C(CC[C@@]12C)[C@@]1(C)CC[C@H](O)C(C)(C)[C@@H]1CC3`, the growth in the assay on SK-MEL-2 melanoma is 91%; in the assay with SN12C renal, 102%; in the assay on UO-31 renal, 89.8%; in the assay with TK-10 renal it was 93.8%; with ACHN renal, 101%; in the assay on CAKI-1 renal, 75%. Besides, the growth with A498 renal was 104%; with HL-60(TB) leukemia, 85.1%; in the assay with CCRF-CEM leukemia it was 109%; in the assay with MOLT-4 leukemia it was 88.6%; in the assay on SR leukemia it was 91.8%; in the assay on RPMI-8226 leukemia, 88.8%. For the same compound, the growth in the assay on OVCAR-8 ovarian is 96.4%; in the assay with OVCAR-5 ovarian, 96.8%; with OVCAR-4 ovarian, 103%; in the assay on SK-OV-3 ovarian it was 96.7%; in the assay on IGROV1 ovarian, 103%; in the assay on OVCAR-3 ovarian, 107%. In addition, in the assay with HS 578T breast, the growth was 99.9%.
Take `COc1ccc(/C=C\c2cc(OC)c(OC)c(OC)c2)c(NS(=O)(=O)c2ccc(Cl)cc2)c1O`: the growth in the assay on SK-MEL-2 melanoma was 0.0535% (active); with SN12C renal, 22.1%; with UO-31 renal, 33.7%; with TK-10 renal, 25.1%; in the assay with ACHN renal it was 25.9%; in the assay on CAKI-1 renal, 28.1%. The growth with A498 renal is -13% (active); in the assay with HL-60(TB) leukemia, -38.8% (active); in the assay on CCRF-CEM leukemia it was 7.81% (active); in the assay on MOLT-4 leukemia, 10.1%; in the assay with SR leukemia it was 7.33% (active); with RPMI-8226 leukemia, 7.02% (active). In addition, the growth in the assay on OVCAR-8 ovarian is 2.97% (active); with OVCAR-5 ovarian, 49.2%; with OVCAR-4 ovarian, 33.1%; in the assay with SK-OV-3 ovarian, 21.9%; in the assay with IGROV1 ovarian, 30.1%; with OVCAR-3 ovarian, -31.1% (active). Moreover, in the assay with HS 578T breast, the growth was 10.9%.
